According to PubChem BioAssay (EPA / NIEHS):
Inconclusive results are not listed. Calls of active or inactive are those of the source. Rule for the calls, unless noted: active = hit-call score of the fitted dose curve at least 0.9, where 1 is the maximum; inactive = score below 0.9.

Assays:
[1] = read-out: E-selectin (Homo sapiens) (UniProt P16581); assay: BSK_3C_Eselectin: BioMAP Diversity Plus: 3C Assay for Eselectin Biomarker Activity (AID 2283015); details: primary human endothelial cells (HUVEC); actives raise or lower the signal;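 for outcome: cell surface E-selectin protein quantified by ELISA 24 h after dosing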
How it was run: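 Human vascular endothelium from umbilical vein is exposed to test chemicals for 24 h. E-selectin levels are read by ELISA and compared with DMSO controls.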

[2] = read-out: Interleukin-1 alpha (IL1a), IL1A (gene 3552); assay: BSK_BE3C_IL1a: BioMAP Diversity Plus: BE3C Assay for Interleukin-1 alpha (IL1a) Biomarker Activity (AID 2283016); details: primary human bronchial epithelial cells; actives raise or lower the signal
How it was run: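 ELISA read-out of IL-1a from human lung bronchial epithelial primary cells, 24 h post-dose. Gain or loss of signal fitted relative to DMSO negative control.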

[3] = read-out: Monocyte Chemoattractant Protein-1 (MCP1), CCL2 (gene 6347); assay: BSK_3C_MCP1: BioMAP Diversity Plus: 3C Assay for Monocyte Chemoattractant Protein-1 (MCP1) Biomarker Activity (AID 2283017); details: primary human endothelial cells (HUVEC); actives raise or lower the signal
How it was run: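 Endothelial cells from human umbilical vein are dosed with chemical, cultured 24 h, then assayed for MCP-1 by ELISA; both increases and decreases are modelled against DMSO controls.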

[4] = read-out: Monocyte Chemoattractant Protein-1 (MCP1), CCL2 (gene 6347); assay: BSK_4H_MCP1: BioMAP Diversity Plus: 4H Assay for Monocyte Chemoattractant Protein-1 (MCP1) Biomarker Activity (AID 2283018); details: primary human endothelial cells (HUVEC); actives raise or lower the signal
How it was run: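 HUVEC primary cells, 24 h post-dose, MCP-1 by ELISA. Gain or loss of signal fitted bidirectionally vs DMSO baseline. Cytotoxicity: SRB stain (0.1% after 10% TCA fixation), read 560 nm, parallel cultures.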

[5] = read-out: Human Leukocyte Antigen - DR isotype (HLADR), HLA-DRA (gene 3122); assay: BSK_3C_HLADR: BioMAP Diversity Plus: 3C Assay for Human Leukocyte Antigen - DR isotype (HLADR) Biomarker Activity (AID 2283019); details: primary human endothelial cells (HUVEC); actives raise or lower the signal;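 for outcome: ELISA of cell-surface HLA-DR on HUVEC 24 h after dosing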
How it was run: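 Endothelial cells from human umbilical vein are treated with test chemical; after 24 h, HLA-DR levels are measured by ELISA. Data are fitted in both directions using DMSO as the baseline.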

[6] = read-out: Interleukin-8 (IL8), CXCL8 (gene 3576); assay: BSK_3C_IL8: BioMAP Diversity Plus: 3C Assay for Interleukin-8 (IL8) Biomarker Activity (AID 2283020); details: primary human endothelial cells (HUVEC); actives raise or lower the signal
How it was run: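 HUVEC, 3C stimulation; 24 h compound exposure; IL-8 read by ELISA; gain or loss of signal fitted relative to DMSO control.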

[7] = read-out: Monokine induced gamma interferon (MIG), CXCL9 (gene 4283); assay: BSK_3C_MIG: BioMAP Diversity Plus: 3C Assay for Monokine induced gamma interferon (MIG) Biomarker Activity (AID 2283021); details: primary human endothelial cells (HUVEC); actives raise or lower the signal
How it was run: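 HUVEC, 3C system; 24 h chemical exposure; MIG by ELISA; bidirectional fit vs DMSO baseline.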

[8] = target: human Vitamin D Receptor (VDR), VDR (gene 7421) (UniProt P11473); assay: ATG_VDR_TRANS: Attagene TRANS-FACTORIAL HepG2 Assay for human Vitamin D Receptor (VDR) (AID 2283022; active = hit-call score of the fitted dose curve at least 0.9, where 1 is the maximum)
human Vitamin D Receptor (VDR), VDR (gene 7421), sequence (P11473 whole entry, looked up, the tested form may be a part): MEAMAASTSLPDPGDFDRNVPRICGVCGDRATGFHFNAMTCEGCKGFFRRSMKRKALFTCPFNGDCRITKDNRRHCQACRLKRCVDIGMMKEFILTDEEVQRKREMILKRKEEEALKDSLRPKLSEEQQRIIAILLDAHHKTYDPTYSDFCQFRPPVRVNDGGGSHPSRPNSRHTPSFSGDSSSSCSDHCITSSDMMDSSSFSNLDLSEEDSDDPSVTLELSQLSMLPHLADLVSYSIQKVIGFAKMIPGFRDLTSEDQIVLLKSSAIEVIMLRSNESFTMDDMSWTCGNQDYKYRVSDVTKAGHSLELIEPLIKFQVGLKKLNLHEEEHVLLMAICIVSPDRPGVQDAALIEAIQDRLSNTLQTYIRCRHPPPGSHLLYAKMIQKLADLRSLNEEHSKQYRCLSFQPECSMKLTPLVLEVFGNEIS
How it was run: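 Fluorescence of labelled reporter cDNA fragments, resolved by capillary electrophoresis, gives mRNA induction after 24 h treatment of HepG2 cells carrying transfected Gal4-fusion reporter units. Activity is fitted in the positive direction with DMSO as baseline.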

[9] = BSK_3C_SRB: Viability Assessment in the BioMAP Diversity Plus: 3C Assay (AID 2283023); details: primary human endothelial cells (HUVEC);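 note: fitted both ways against DMSO so a hit may be signal rise or drop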
How it was run: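 Cells were dosed with chemical, cultured 24 h, fixed with 10% TCA, stained with 0.1% SRB and read at 560 nm. Human umbilical vein endothelium was used; DMSO served as negative control and baseline.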

[10] = read-out: Matrix Metallopeptidase 1 (MMP1), MMP1 (gene 4312); assay: BSK_BE3C_MMP1: BioMAP Diversity Plus: BE3C Assay for Matrix Metallopeptidase 1 (MMP1) Biomarker Activity (AID 2283024); details: primary human bronchial epithelial cells; actives raise or lower the signal
How it was run: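 ELISA read-out of MMP1 in human lung bronchial epithelial primary cultures, 24 h post-dose; bidirectional curve fit vs DMSO baseline, gain or loss of signal scored.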

[11] = BSK_3C_Vis: BioMAP Diversity Plus: 3C Assay for Morphology Visualization (AID 2283025); details: primary human endothelial cells (HUVEC);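 note: fitted both ways so gain or loss versus DMSO counts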;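 for AC50: light microscopy image of cell morphology used as background control; cells imaged 24 h after dosing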
How it was run: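 HUVEC, 3C system; light microscopy of morphology at 24 h post-dose. Bidirectional fit vs DMSO baseline. Secondary readout, background-control function.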

[12] = read-out: Pselectin, SELP (gene 6403); assay: BSK_4H_Pselectin: BioMAP Diversity Plus: 4H Assay for Pselectin Biomarker Activity (AID 2283026); details: primary human endothelial cells (HUVEC); actives raise or lower the signal
How it was run: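 HUVEC, 24 h chemical exposure; P-selectin read by ELISA. Bidirectional curve fit vs DMSO baseline; gain or loss of signal scored.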

[13] = BSK_4H_SRB: Viability Assessment in the BioMAP Diversity Plus: 4H Assay (AID 2283027); details: primary human endothelial cells (HUVEC);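 note: cells exposed to compound for 24 h before staining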
How it was run: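 Cytotoxicity read-out in primary human endothelial cells: after 24 h compound exposure, cells were TCA-fixed (10%), stained with 0.1% SRB and absorbance taken at 560 nm. Values fitted in both directions relative to DMSO.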

[14] = read-out: Thrombomodulin, THBD (gene 7056); assay: BSK_3C_Thrombomodulin: BioMAP Diversity Plus: 3C Assay for Thrombomodulin Biomarker Activity (AID 2283029); details: primary human endothelial cells (HUVEC); actives raise or lower the signal
How it was run: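 HUVEC, 3C conditions; compound 24 h; thrombomodulin by ELISA; bidirectional curve fit vs DMSO baseline; parallel SRB total-protein staining for cytotoxicity.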

[15] = read-out: Urokinase-type plasminogen activator receptor (uPAR), PLAUR (gene 5329); assay: BSK_4H_uPAR: BioMAP Diversity Plus: 4H Assay for Urokinase-type plasminogen activator receptor (uPAR) Biomarker Activity (AID 2283030); details: primary human endothelial cells (HUVEC); actives raise or lower the signal
How it was run: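 Chemicals are dosed onto human vascular endothelial primary cells (umbilical vein). After 24 h, uPAR is read by ELISA. Gain or loss of signal is fitted relative to DMSO.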

[16] = target: human Thyroid Receptor alpha (THRa1), THRA (gene 7067) (UniProt P10827); assay: ATG_THRa1_TRANS: Attagene TRANS-FACTORIAL HepG2 Assay for human Thyroid Receptor alpha (THRa1) (AID 2283014; active = hit-call score of the fitted dose curve at least 0.9, where 1 is the maximum)
human Thyroid Receptor alpha (THRa1), THRA (gene 7067), sequence (P10827 whole entry, looked up, the tested form may be a part): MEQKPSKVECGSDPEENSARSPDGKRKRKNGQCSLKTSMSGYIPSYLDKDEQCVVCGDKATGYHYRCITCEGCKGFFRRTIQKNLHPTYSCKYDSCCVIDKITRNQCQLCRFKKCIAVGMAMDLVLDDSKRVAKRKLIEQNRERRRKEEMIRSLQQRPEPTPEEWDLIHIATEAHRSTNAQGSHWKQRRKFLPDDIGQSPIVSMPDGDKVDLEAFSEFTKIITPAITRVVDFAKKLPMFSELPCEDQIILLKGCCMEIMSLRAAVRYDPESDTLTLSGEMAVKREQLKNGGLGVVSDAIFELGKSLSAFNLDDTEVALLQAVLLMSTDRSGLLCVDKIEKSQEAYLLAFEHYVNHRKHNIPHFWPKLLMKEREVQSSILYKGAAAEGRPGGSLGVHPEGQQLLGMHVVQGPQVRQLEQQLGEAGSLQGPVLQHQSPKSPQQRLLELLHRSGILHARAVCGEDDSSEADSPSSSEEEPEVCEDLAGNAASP
How it was run: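 First, HepG2 cells receive multiple GAL4-UAS reporter units and the chimeric receptor. They are then dosed for 24 h, after which RNA is reverse-transcribed, amplified, labelled, HpaI-cut and sized by capillary electrophoresis; gain relative to DMSO is scored.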

E-selectin (Homo sapiens), sequence (P16581 whole entry, looked up): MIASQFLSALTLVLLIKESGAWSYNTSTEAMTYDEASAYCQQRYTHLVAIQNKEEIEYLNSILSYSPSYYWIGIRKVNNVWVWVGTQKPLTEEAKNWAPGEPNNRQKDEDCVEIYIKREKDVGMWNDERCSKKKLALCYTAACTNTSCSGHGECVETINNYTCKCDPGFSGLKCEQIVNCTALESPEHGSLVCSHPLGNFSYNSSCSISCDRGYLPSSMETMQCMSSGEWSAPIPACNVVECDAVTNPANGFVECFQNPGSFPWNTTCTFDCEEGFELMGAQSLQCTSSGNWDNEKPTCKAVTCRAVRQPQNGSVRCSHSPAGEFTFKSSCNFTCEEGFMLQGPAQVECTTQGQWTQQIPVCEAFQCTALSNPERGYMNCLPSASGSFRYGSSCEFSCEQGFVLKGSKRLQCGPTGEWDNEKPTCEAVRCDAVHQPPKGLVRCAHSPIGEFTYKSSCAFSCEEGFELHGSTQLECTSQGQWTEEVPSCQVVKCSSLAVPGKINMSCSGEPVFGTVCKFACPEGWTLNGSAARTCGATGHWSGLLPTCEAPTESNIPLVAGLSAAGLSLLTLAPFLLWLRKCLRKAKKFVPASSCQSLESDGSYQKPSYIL

In the case of `CCCCCCCCC=O`, the outcome [1] is reported as “inactive”, the outcome [2] is reported as “inactive” and the outcome [3] is reported as “inactive”. For the same molecule, the outcome [4] was “inactive”, the outcome [5] was “inactive” and the outcome [6] was “inactive”. The outcome [7] was “inactive”, the outcome [8] was “inactive” and the outcome [9] was “inactive”. For the same molecule, the outcome [10] was “inactive”, the outcome [11] was “inactive” and the outcome [12] was “inactive”. For the same molecule, the outcome [13] was “inactive”, the outcome [14] was “inactive” and the outcome [15] was “inactive”.

For `c1ccc2sc(SN(C3CCCCC3)C3CCCCC3)nc2c1`, the AC50 [1] was 1.78 µM (active), the outcome [2] was “inactive” and the AC50 [3] was 10.1 µM (active). The AC50 [4] was 4.34 µM (active), the AC50 [5] was 10.2 µM (active) and the outcome [6] was “inactive”. For the same molecule, the outcome [7] was “inactive”, the outcome [8] was “inactive” and the AC50 [9] was 6.8 µM (active). The AC50 [10] was 6.54 µM (active), the AC50 [11] was 8.8 µM (active) and the AC50 [12] was 5.21 µM (active). For the same molecule, the outcome [13] was “inactive”, the outcome [14] was “inactive” and the outcome [15] was “inactive”.

For `CC(CN1c2ccccc2Sc2ccccc21)N(C)C` (stereo not given), the outcome [16] was “inactive”.

In the case of `O=C1c2ccccc2C(=O)N1SC1CCCCC1`, the outcome [8] is reported as “inactive”.

For `CCCCc1ccc(N)cc1`, the outcome [8] was “inactive”.

For `COC(C(=O)O)c1ccccc1` (stereo not given), the AC50 [16] was 62.9 µM (active) and the outcome [8] was “inactive”.
